# aSyn UTR act – Activators working through SNCA 5'UTR binding (MLPCN); activity score, % (tested at 7.5 µM), hits read low; AID 1814; alpha-synuclein 5'UTR reporter, activators screen; 300,000 tested, 7.1% active; in the data active = activity score below about -60%
# A number is an active result; - = inactive. A selection follows.
SMILES,aSyn UTR act
O=C(NC(=S)Nc1nc2c(s1)CCCC2)c1ccccc1,-344.8
CCC(=O)N(CC)c1nc(-c2ccc(OC)cc2)cs1,-161
c1csc(-c2ccc3ccccc3n2)c1,-140
CCc1ccc2nc(NC(=O)c3ccc(N4C(=O)CCC4=O)cc3)sc2c1,-73
Cc1sc(NC(=O)c2ccccc2F)c(CN2CCCCC2)c1C,-124
COc1cccc(-c2csc(NC(C)=O)n2)c1,-181.0
Brc1c(CSc2nc3ccccc3o2)nc2ncccn12,-117.7
Clc1cccc(/C=N/N2CCN(Cc3ccccc3)CC2)c1,-91
CCc1ccc(NC(=O)c2ccc3nc(N)sc3c2)cc1,-131
Cc1ccccc1Cn1nnc(C(=O)Nc2ccc3c(c2)OCCO3)c1N,-108.8
O=C1C(Cl)=C(Nc2cccc(O)c2)C(=O)N1Cc1ccccc1,-69
CCOC(=O)Nc1ccc2nc3n(c(=O)c2c1)CCCCC3,-79
O=C(NC1=NCCS1)c1sc2cc(Cl)cc(Cl)c2c1Cl,-63.8
Cc1nc(CNC(=O)c2cc(COc3c(F)cccc3F)on2)cs1,-
Cc1ccccc1OCCC(=O)Nc1ccc2c(C)cc(=O)oc2c1,-64
CC(=O)Cn1ncc(N2CCCCC2)c(Cl)c1=O,-79.6
Cc1ccc(-c2nc3cccnc3s2)cc1NS(C)(=O)=O,-186
CSc1cccc(NC(=O)c2sc3nc4n(c(=O)c3c2C)CCC4)c1,-131
COc1ccc(-c2cc3nc(C)cc(C)n3n2)cc1,-183
COc1ccc(C(=O)NCCCc2ccccc2)cc1,-149
Cc1nc2ccccn2c1C(=O)/C=C/c1ccc(F)cc1,-83
CN(C(=O)COC(=O)c1c2c(nc3ccccc13)/C(=C/c1cccc([N+](=O)[O-])c1)CCC2)C1CCS(=O)(=O)C1 (configuration not stated),-
Cc1ccc(C)c(OCc2cc(C(=O)N3CCOCC3)no2)c1,-97.2
O=C(Nc1nc2cc3c(cc2s1)OCCO3)c1ccco1,-
Cc1ccc(S(=O)(=O)N/N=c2\oc3ccccc3cc2C(=O)Nc2cccc(C)c2)cc1,-85
SMILES,aSyn UTR act
Cc1c(Cl)cccc1NC(=O)c1cccc(OC(F)F)c1,-75.6
O=C(Nc1cccc(Cl)c1)c1ccc(Cn2cc(Cl)cn2)cc1,-69.9
O=C(COC(=O)C1CC1)Nc1ccc(N=Nc2ccccc2)cc1,-118.9
CC(=O)c1sc(N/N=C\c2ccc(Br)cc2)nc1C,-78.6
N#CC1=C(N)Oc2cc(N)ccc2C1C1CCCCC1 (configuration not stated),-89
COc1ccc(COC(=O)N/N=C/c2cccs2)cc1,-66.2
COc1ccc(-c2nc(-c3cccs3)no2)cc1,-
CCCOC(=O)Nc1ccc(N2CCCCC2)cc1,-67
S=C1SCN(Cc2cccnc2)CN1Cc1cccnc1,-86.4
CC(=O)c1ccc(OCc2cc(C(=O)NC3CCCCC3)no2)cc1,-81
O=C(Nc1ccccc1)Nc1ccc(Oc2cccnc2)nc1,-105
COc1ccc(Cc2nc3ccc(C(=O)N(C)CCn4ccnc4)cc3o2)cc1OC,-77.8
O=C(Nc1nc(-c2cccc(Br)c2)cs1)Oc1ccccc1,-101.0
CCN(CC)c1ccc(/C=N/Nc2ccccc2)c(O)c1,-62
NC(=O)c1ccccc1NC(=S)NC(=O)c1ccc(Br)o1,-123.7
O=C(Nc1ccc2nc3n(c(=O)c2c1)CCCC3)c1cccc([N+](=O)[O-])c1,-103
CC1CCC(NC(=O)CCC(=O)N2CC(C)Oc3ccccc32)CC1 (configuration not stated),-144
COc1ccc(Nc2oc(-c3ccccc3F)nc2C#N)cc1,-103
Cc1cccc(C(=O)c2c(N)sc3c2CCC(C)C3)c1 (configuration not stated),-85.3
COc1cccc(/C=N/Nc2c(Cl)cncc2Cl)c1O,-120
N=C(N)SCc1ccc(Cl)cc1Cl,-71.0
O=C(Nc1ccc2c(c1)OCCO2)c1cccc2nc3ccccc3nc12,-
c1ccc(CNc2c3ccccc3nc3ccccc23)cc1,-332
CCN1/C(=C/c2ccc3cc(C)ccc3[n+]2CC)Sc2ccc3sccc3c21,-
O=C(Nc1ccc(Cl)c(Cl)c1)c1ccc(Cl)c(Cl)c1,-102
SMILES,aSyn UTR act
Nc1nc2ccccc2cc1-c1cccs1,-121
O=C(CCN1C(=O)/C(=C/C=C/c2ccccc2)SC1=S)Nc1nc2ccccc2s1,-61.7
CN(C)c1nc(-c2ccc([N+](=O)[O-])cc2)cs1,-123.2
CCOc1ccc2nc(NC(=O)CSC3=NCCS3)sc2c1,-77
Cn1c(NCc2cccs2)nc2ccccc21,-63.5
CCc1ccc2[nH]c(=O)c(CN(Cc3ccccc3OC)C(=O)Nc3ccccc3OC)cc2c1,-72
Brc1ccc(-c2nnc(-c3ccco3)o2)cc1,-146
Cc1ccc2nc(CSc3nc(C)cc(C)c3C#N)[nH]c2c1,-69.7
O=S1(=O)CCN2C=C(Br)C=C(Br)C2=N1,-71.9
CCC(=O)NCCc1nc2cc(NC(=O)c3ccccc3OC)ccc2n1C,-71
O=C(Nc1nc2ccccc2[nH]1)c1ccccc1F,-
O=C(c1cc(COc2ccc3c(c2)CCCC3)on1)N1CCCC1,-118
CCOC(=O)/C(C#N)=C1/C=CN(c2ccccc2)C=N1,-79
CCC(=O)c1ccc(N2CCCCCC2)c(F)c1,-133
CC(C)c1ccc(NC(=O)c2cccnc2)cc1,-247
Cc1c(/C(O)=C2/C(=O)C(=O)N(Cc3cccnc3)C2c2cccs2)cnn1-c1ccccc1 (configuration not stated),-152
CCOc1cc(/C=C\c2[nH]c(=O)[nH]c(=O)c2[N+](=O)[O-])ccc1OC(C)CC (configuration not stated),-67.0
O=C(Nc1ccc2oc(-c3ccncc3)nc2c1)c1ccccc1F,-135.2
Cc1occc1C(=O)NCCc1ccc(Cl)cc1,-124.6
O=C(NC1CCCCC1)C(c1cccnc1)N(C(=O)CCl)c1cccc(Cl)c1 (configuration not stated),-81
COc1ccccc1Nc1nc(C)cs1,-105.6
CC(=O)NCCNC(=O)c1ccc(CSc2ccc(Cl)cc2)cc1,-132.0
CCN(CC)C(=O)COc1ccc(-c2ccccc2)cc1,-116
Cc1ccc(NC(=O)c2c(C)nn(-c3ccccc3)c2Cl)cc1,-81
Cc1ccccc1Nc1ncnc2c1cnn2-c1ccccc1,-111.6
SMILES,aSyn UTR act
Cc1cccc(C)c1N1CCN(C(=O)Nc2ccc3c(c2)OCCO3)CC1,-74
Cc1nc(NC(=O)c2ccc(Br)o2)ccc1Br,-151.5
COc1ccc(Cl)cc1C(=O)Nc1nc2ccccc2[nH]1,-
Cn1cccc1CNC(=O)Nc1ccc(Cl)c(Cl)c1,-212
O=C(NC1=NCCS1)C12CC3CC(C1)CC(C(=O)NC1=NCCS1)(C3)C2,-71
CC(NC(=O)Nc1ccc(Br)cc1)C(C)(C)C (configuration not stated),-77
O=C1N/C(=C/c2ccc(Br)s2)C(=O)N1c1ccccc1,-81
C=CCOc1c(Cl)cc(CNc2ccc(C)c(Cl)c2)cc1OC,-
CN(C)c1ccc(NC(=O)c2ccc([N+](=O)[O-])cc2Cl)cc1,-76.1
CN(C)CCCNc1c2ccccc2nc2ccccc12,-
Clc1cccc(N/N=C/c2ccc(N3CCOCC3)s2)c1,-167
COc1ccc(S(=O)(=O)N2CCN(c3ccccn3)CC2)cc1[N+](=O)[O-],-
COc1ccc(OCc2cc(C(=O)NCC(C)Oc3cccnc3)no2)c(Cl)c1 (configuration not stated),-85
Cc1ccc(NC(=O)c2cccs2)cc1[N+](=O)[O-],-94
Cc1cnc(NC(=O)c2ccc(-c3nc4ccccc4s3)o2)s1,-84
CCN1CCC2(CC1)Oc1c(OC)cccc1C1CC(c3cccnc3)=NN12 (configuration not stated),-127.8
Oc1ccc(Br)cc1C=Nc1cccn2cc(-c3ccccc3)nc12,-80.4
